Experimental findings from PubChem BioAssay (NCATS) are described below.

Records with an inconclusive call do not appear. Where a call stands in place of a potency, no number is given. Calls of active or inactive are those of the source. Calls come from the whole dose curve; as a rule, active = well fitted cell-killing curve with a large enough effect; inconclusive = small, poorly fitted or top-dose-only effect, or effect the other way; inactive = flat fitted curve, though single readings scatter.
Potency is the fitted concentration of half-maximal effect.

For this assay, the system named is SKOV3. The assay can be described thus: Primary qHTS to identify gynecologic anti-cancer compounds using libraries of approved drugs and bioactive compounds (AID 1345084). Note: nearly all actives have a fitted effect of over 55% in size. The following applies: Gynecologic cancer cell panel viability, ATPlite luminescence, 48 h; series mostly up to 57.5 µM. Summed up: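 Cells, 1,000 per well, were allowed to settle for 16 h at 37 C before compound addition. Five concentrations were tested for 48 h, and viability was read by ATPlite luminescence after 15 min at room temperature.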
With `C=C(C)C(=O)OC1CC(CO)CCC/C(CO)=C/C2OC(=O)C(=C)C21` (stereo not drawn), the Potency entry is “inactive”.
In the case of `CC1=C(C(=O)OC2CCCCC2)C(c2ccc([N+](=O)[O-])cc2)C2=C(CC(C)(C)CC2=O)N1` (stereo not drawn), the Potency result is “inactive”.
In the case of `CC1(C)CC[C@]2(C(=O)O[C@@H]3O[C@H](CO)[C@@H](O)[C@H](O)[C@H]3O)CC[C@]3(C)C(=CCC4[C@@]5(C)CC[C@H](O[C@@H]6O[C@H](C(=O)O)[C@H](O)[C@H](O)[C@H]6O)C(C)(C)C5CC[C@]43C)[C@@H]2C1` (stereo partly drawn), the Potency entry is “inactive”.
The entry for `O=C(Nc1ccc(-c2ccnc(Nc3ccc(N4CCOCC4)cc3)n2)cc1)C1CCCN1` (stereo not drawn) is “inactive”; for `C=C[C@H](/C=C\c1ccc(O)cc1)c1ccc(O)cc1` it is “inactive”; for `CNc1cccc(CCOc2ccc3c(c2)CN(CC(F)(F)F)C(=O)[C@H](CC(=O)O)C3)n1` it is 1.78 µM (active).
Under `C=C1C(=O)O[C@@H]2C[C@@]3(C)CCCC(=C)[C@]3(O)C[C@H]12` stands “inactive”; under `O=C(O)CCc1nccc2c1[nH]c1ccccc12`, “inactive”.
The entry for `CCNc1nc(Nc2cc(F)c(C(=O)N3CCOCC3)cc2OC)ncc1C(F)(F)F` is “inactive”.
For the compound `Cc1[nH]c(/C=C2\C(=O)Nc3ccc(F)cc32)c(C)c1C(=O)NCCN1CCCC1`, the Potency is 15.8 µM (active).
The entry for `C/C(=C\Cc1c(O)c(Cl)c(C)c(C=O)c1O)CC/C=C(\C)[C@H]1CC(=O)C(C)(C)O1` is “inactive”; for `CCn1c(=O)c(-c2ccc(-c3cncs3)cc2Cl)cc2cnc(Nc3ccc(N4CCN(C)CC4)cc3)nc21` it is “inactive”.
The figure for `c1ccc(-c2ccc(CNc3nc(-c4ccccn4)nnc3-c3ccccc3)cc2)cc1` is 12.6 µM (active).
